Experimental data published in PubChem BioAssay (NCI).
This is part of a sample that, as a whole, favours compounds with a hit. Of some 83,000 tested, about 20% had one in any assay.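 Values shown are percent growth following 48 h exposure of cells in 96-well plates to a single concentration of compound; below 10 was considered active.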 A number with no mark means an inactive call. Activity calls are given as the source filed them.

Key:
Test in all cases: NCI-60 one-dose screen, 48 h (100 = growth as untreated, 0 = no growth, -100 = all killed)
Conditions in all cases: 10 µM unless noted
RPMI-8226 leukemia = test system: RPMI-8226 leukemia
OVCAR-8 ovarian = test system: OVCAR-8 ovarian
OVCAR-5 ovarian = test system: OVCAR-5 ovarian
OVCAR-4 ovarian = test system: OVCAR-4 ovarian
SK-OV-3 ovarian = test system: SK-OV-3 ovarian
IGROV1 ovarian = test system: IGROV1 ovarian
OVCAR-3 ovarian = test system: OVCAR-3 ovarian
HS 578T breast = test system: HS 578T breast
NCI/ADR-RES ovarian = test system: NCI/ADR-RES ovarian
T-47D breast = test system: T-47D breast

Compound `CCC(C)(C)C(=O)O[C@H]1C[C@@H](C)C=C2C=C[C@H](C)[C@H](CC[C@@H]3C[C@@H](O)CC(=O)O3)[C@H]21` has a growth (RPMI-8226 leukemia) of 62.7%, a growth (OVCAR-8 ovarian) of 48% and a growth (OVCAR-5 ovarian) of 87.1%. For the same compound, the growth (OVCAR-4 ovarian) was 86.6%, the growth (SK-OV-3 ovarian) was 70% and the growth (IGROV1 ovarian) was 28.8%. For the same compound, the growth (OVCAR-3 ovarian) was 85.7%, the growth (HS 578T breast) was 42.4% and the growth (NCI/ADR-RES ovarian) was 25.5%. The growth (T-47D breast) was 92.1%.
With `N#Cc1c(N2CCOCC2)nc2sc3cc(Cl)ccc3n2c1=N` the growth (RPMI-8226 leukemia) was 94.4%, the growth (OVCAR-8 ovarian) was 95.7% and the growth (OVCAR-5 ovarian) was 95.2%. It also gave a growth (OVCAR-4 ovarian) of 102%, a growth (SK-OV-3 ovarian) of 67.3% and a growth (IGROV1 ovarian) of 67.2%. It also gave a growth (OVCAR-3 ovarian) of 104%, a growth (HS 578T breast) of 66.8% and a growth (NCI/ADR-RES ovarian) of 99%. It also gave a growth (T-47D breast) of 33.1%.
Compound `CC[N+](C)(CC)CCCC(C)Nc1ccnc2cc(Cl)ccc12` (stereo not given) has a growth (RPMI-8226 leukemia) of 106%, a growth (OVCAR-8 ovarian) of 100% and a growth (OVCAR-5 ovarian) of 119%. The growth (OVCAR-4 ovarian) was 112%, the growth (SK-OV-3 ovarian) was 111% and the growth (IGROV1 ovarian) was 110%. For the same compound, the growth (OVCAR-3 ovarian) was 101%, the growth (HS 578T breast) was 104% and the growth (NCI/ADR-RES ovarian) was 112%. For the same compound, the growth (T-47D breast) was 101%.
`N=C(N)/N=C(\CCc1nc2ccccc2[nH]1)c1nc2ccccc2[nH]1` was tested, and the growth (RPMI-8226 leukemia) was 105%, the growth (OVCAR-8 ovarian) was 105% and the growth (OVCAR-5 ovarian) was 90%. It also gave a growth (OVCAR-4 ovarian) of 107%, a growth (SK-OV-3 ovarian) of 108% and a growth (IGROV1 ovarian) of 114%. It also gave a growth (OVCAR-3 ovarian) of 109%, a growth (HS 578T breast) of 99.4% and a growth (NCI/ADR-RES ovarian) of 93.4%. It also gave a growth (T-47D breast) of 99.7%.
`O=Cc1c[nH]c2ccc(NC(=O)OCc3ccccc3)cc12` showed a growth (RPMI-8226 leukemia) of 93%, a growth (OVCAR-8 ovarian) of 103% and a growth (OVCAR-5 ovarian) of 97.5%. For the same compound, the growth (OVCAR-4 ovarian) was 104%, the growth (SK-OV-3 ovarian) was 97.6% and the growth (IGROV1 ovarian) was 32.4%. The growth (OVCAR-3 ovarian) was 123%, the growth (HS 578T breast) was 252% and the growth (NCI/ADR-RES ovarian) was 96.3%. For the same compound, the growth (T-47D breast) was 84.2%.
In the case of `CC(CCC(=O)O)(NC(=O)c1ccc([N+](=O)[O-])cc1)C(=O)O` (stereo not given), the growth (RPMI-8226 leukemia) is reported as 116%, the growth (OVCAR-8 ovarian) is reported as 102% and the growth (OVCAR-5 ovarian) is reported as 118%. It also gave a growth (OVCAR-4 ovarian) of 111%, a growth (SK-OV-3 ovarian) of 96% and a growth (IGROV1 ovarian) of 115%. The growth (OVCAR-3 ovarian) was 108%, the growth (HS 578T breast) was 105% and the growth (NCI/ADR-RES ovarian) was 108%. The growth (T-47D breast) was 93.7%.
`CN(CCOc1ccc(CC2SC(=O)NC2=O)cc1)c1ccccn1` (stereo not given) showed a growth (RPMI-8226 leukemia) of 104%, a growth (OVCAR-8 ovarian) of 91.9% and a growth (OVCAR-5 ovarian) of 95.2%. It also gave a growth (OVCAR-4 ovarian) of 110%, a growth (SK-OV-3 ovarian) of 106% and a growth (IGROV1 ovarian) of 97.9%. For the same compound, the growth (OVCAR-3 ovarian) was 110%, the growth (HS 578T breast) was 100% and the growth (NCI/ADR-RES ovarian) was 101%. For the same compound, the growth (T-47D breast) was 102%.
`CCC(CC)NCCCCCNc1cc(OC)cc2cccnc12` showed a growth (RPMI-8226 leukemia) of 115%, a growth (OVCAR-8 ovarian) of 93.5% and a growth (OVCAR-5 ovarian) of 88.9%. The growth (OVCAR-4 ovarian) was 32.1%, the growth (SK-OV-3 ovarian) was 97.7% and the growth (IGROV1 ovarian) was 111%. The growth (OVCAR-3 ovarian) was 83.3%, the growth (HS 578T breast) was 91.2% and the growth (NCI/ADR-RES ovarian) was 83.3%. The growth (T-47D breast) was 73.8%.
For `COc1ccc2c(c1)C(=O)c1c-2c(OCCN(C)C)nc2cc(OC)ccc12`, the growth (RPMI-8226 leukemia) was -25.4% (active), the growth (OVCAR-8 ovarian) was 4.01% (active) and the growth (OVCAR-5 ovarian) was 44.9%. The growth (OVCAR-4 ovarian) was 4.71% (active), the growth (SK-OV-3 ovarian) was 23.9% and the growth (IGROV1 ovarian) was 6.3% (active). The growth (OVCAR-3 ovarian) was 32.5%, the growth (HS 578T breast) was 35.6% and the growth (NCI/ADR-RES ovarian) was -11.3% (active). The growth (T-47D breast) was 47.1%.
`N=c1ccn2c(n1)O[C@@H]1[C@@H](O)[C@H](CO)O[C@@H]12` showed a growth (RPMI-8226 leukemia) of 94.4%, a growth (OVCAR-8 ovarian) of 25.7% and a growth (OVCAR-5 ovarian) of 81%. For the same compound, the growth (OVCAR-4 ovarian) was 76.7%, the growth (SK-OV-3 ovarian) was 61.7% and the growth (IGROV1 ovarian) was 71.4%. The growth (OVCAR-3 ovarian) was 87.5%, the growth (HS 578T breast) was 99% and the growth (NCI/ADR-RES ovarian) was 41.6%. The growth (T-47D breast) was 92.7%.
With `N#Cc1c(N)[nH]c(S)c1C#N` the growth (RPMI-8226 leukemia) was 107%, the growth (OVCAR-8 ovarian) was 101% and the growth (OVCAR-5 ovarian) was 99.7%. For the same compound, the growth (OVCAR-4 ovarian) was 109%, the growth (SK-OV-3 ovarian) was 100% and the growth (IGROV1 ovarian) was 107%. The growth (OVCAR-3 ovarian) was 120%, the growth (HS 578T breast) was 104% and the growth (NCI/ADR-RES ovarian) was 116%. The growth (T-47D breast) was 89.3%.
For `COc1cc(NC(=O)c2cc3ccccc3cc2O)c(OC)cc1Cl`, the growth (RPMI-8226 leukemia) was -48.7% (active), the growth (OVCAR-8 ovarian) was 7.08% (active) and the growth (OVCAR-5 ovarian) was 2.16% (active). For the same compound, the growth (OVCAR-4 ovarian) was 38.4%, the growth (SK-OV-3 ovarian) was -14.9% (active) and the growth (IGROV1 ovarian) was -31% (active). The growth (OVCAR-3 ovarian) was 10.7%, the growth (HS 578T breast) was 51.7% and the growth (NCI/ADR-RES ovarian) was -20.6% (active). The growth (T-47D breast) was 4.25% (active).
For `COc1ccc2c(c1)/C(=C\c1c[nH]c3ccc(F)cc13)C(=O)N2`, the growth (RPMI-8226 leukemia) was 61.5%, the growth (OVCAR-8 ovarian) was 81.9% and the growth (OVCAR-5 ovarian) was 100%. For the same compound, the growth (OVCAR-4 ovarian) was 65.1%, the growth (SK-OV-3 ovarian) was 93.4% and the growth (IGROV1 ovarian) was 69.5%. It also gave a growth (OVCAR-3 ovarian) of 83.7%, a growth (HS 578T breast) of 99.9% and a growth (NCI/ADR-RES ovarian) of 85.2%. For the same compound, the growth (T-47D breast) was 42.8%.
